Sm TGR inh – blocks Schistosoma mansoni thioredoxin glutathione reductase; purified TGR, DTNB reduction, TNB absorbance 405 nm; Potency, µM (highest dose often 114 µM), for the others: at the highest dose activity change, negative = inhibition, usual class: inhibitors; 3% of 360,000 active; AID 485364; note: potency is the fitted concentration of half-maximal effect; % is set by controls: 0 for no effect and ±100 for the full control effect; nearly all actives have a fitted effect of over 60% in size
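First, TGR (20 nM dispensed) and NADPH were mixed with compound. Second, a 15 min room-temperature incubation followed. Third, further NADPH and then DTNB were added to start the reaction. Finally, TNB absorbance was monitored kinetically.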
Shiga inhibitor – Shiga toxin inhibition | 9.2% of 290,000 active | inhibition, % at 38.7 µM | Vero cells, Shiga toxin protein synthesis inhibition reporter | AID 2315; in the data active = inhibition mostly above about 28%, no sharp cut-off; inactive = mostly below about 43%; note: 0% is about no effect
LmPK inh – blocks Leishmania mexicana pyruvate kinase activity. purified LmPK, Kinase-Glo ATP luminescence, 1 h. Potency, µM (highest dose often 57.5 µM), inactives show at the top dose activity change, negative = inhibition, actives largely listed as inhibitors. 0.37% of 290,000 active; note: potency is the fitted concentration of half-maximal effect; % is set by controls: 0 for no effect and ±100 for the full control effect
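qHTS format; LmPK 0.1 nM; substrates PEP 0.5 mM and ADP 0.1 mM. One-hour room-temperature incubation, then coupled luciferase luminescence; 0.5 nM enzyme wells mark activation.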
Giardia FBPA inh – Giardia lamblia aldolase inhibition. Potency, µM (top dose mostly 59.6 µM), without a hit: at the highest dose activity, negative = inhibition, usual class: inhibitors. 0.71% of 290,000 active. A8B2U2. purified Giardia FBPA; note: potency is the fitted concentration of half-maximal effect; % is set by controls: 0 for no effect and ±100 for the full control effect; nearly all actives have a fitted effect of over 55% in size
Target sequence (A8B2U2 whole entry, looked up): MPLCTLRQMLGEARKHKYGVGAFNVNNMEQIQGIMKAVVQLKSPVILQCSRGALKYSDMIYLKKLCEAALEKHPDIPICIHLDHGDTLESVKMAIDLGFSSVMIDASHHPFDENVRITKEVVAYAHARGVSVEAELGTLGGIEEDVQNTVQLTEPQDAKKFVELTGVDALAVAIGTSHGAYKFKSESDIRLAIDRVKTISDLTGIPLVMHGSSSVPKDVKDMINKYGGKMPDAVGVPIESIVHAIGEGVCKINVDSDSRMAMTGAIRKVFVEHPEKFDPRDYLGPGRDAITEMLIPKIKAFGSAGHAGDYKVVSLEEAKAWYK
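40 nM FBPA preincubated 10 min at RT with compound (up to 57.5 uM final), then substrate plus GAPDH/TPI/NAD/arsenate coupling and diaphorase/resazurin added. Fluorescence read after 20 min at RT, 525/598 nm.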
TbPYK inhibitor – blocks Trypanosoma brucei pyruvate kinase; Q57TT1; TbPYK enzyme, Kinase-Glo Plus ATP luminescence, 45 min; Potency, µM (titrated, usually from 76.8 µM), without a hit: at the top dose activity, negative = inhibition, actives largely listed as inhibitors; 0.12% of 410,000 active; note: potency is the fitted concentration of half-maximal effect; % is set by controls: 0 for no effect and ±100 for the full control effect; nearly all actives have a fitted effect of over 50% in size
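TbPYK + substrate in 50 mM TEA pH 7.2, 100 mM KCl, 10 mM MgCl2, 0.05% BSA, 0.01% Tween-20; cpd pinned; ADP 130 uM final; 45 min RT; Kinase-Glo Plus 10 min; luminescence endpoint.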
Cycloheximide cs – counter-screen hit for Shiga toxin inhibitors, cycloheximide; 12% of 300,000 active; AID 2314; max response, %; cell reporter, cycloheximide protein synthesis inhibition counterscreen; in the data active = max response mostly above about 13%, no sharp cut-off; inactive = mostly below about 14%; note: read at 38.3 µM for the half of the compounds with a filed dose; 0% is about no effect
Starred values were filed as active, the others as inactive; ? = inconclusive; . = no result shown; [ ] = dose if it differs, or a comment. This is one part of a sample in which hits are shown more often than they occur. Unless noted, calls come from the whole dose curve; as a rule, active = well fitted curve in the direction sought with a large enough effect; inconclusive = small, poorly fitted or top-dose-only effect, or another doubt; inactive = no such curve, though single readings can be large; an effect the other way counts as inactive or inconclusive.

SMILES	Sm TGR inh	Shiga inhibitor	LmPK inh	Giardia FBPA inh	TbPYK inhibitor	Cycloheximide cs
Nc1ccccc1SSc1ccccc1N	11%	127*	19%	?	?	69*
C=CCSc1nnc(NC(=O)c2cn(CC)c3nc(C)ccc3c2=O)s1	50µM*	-6	-1%	-6%	-2%	3
Cc1ccccc1N1CCN(C2=NC(=O)/C(=C\c3cccs3)S2)CC1	4%	104*	0%	-9%	3%	78*
COc1ccccc1NC(=O)Cn1cnc2c(cnn2-c2ccccc2)c1=O	4%	-12	1%	4%[12.9 µM]	2%	-2
CCOC(=O)C1CCN(C(=S)Nc2ccc(CC)cc2)CC1	5%	54	-4%	3%	-2%	43*
O=C(O)c1c(NC(=O)N2CCOCC2)sc2c1CCCC2	-12%	29	-2%	-24%	-13%	13*
O=C(Nc1cccc(S(=O)(=O)NCc2ccco2)c1)c1cc(-c2ccccc2)nc2ccccc12	-22%	23	0%	-7%	1%	36*
Cc1ccc(-c2nnn(CC(=O)NC3CC4CCC3C4)n2)cc1 (configuration not stated)	6%	12	-2%	0%	-2%	12*
CCCNS(=O)(=O)c1ccc2nc(NC(=O)c3ccc(F)cc3)sc2c1	-4%	.	.	.	1µM*	.
COc1ccc(-c2nc(CNS(=O)(=O)c3ccc(C)cc3)cs2)cc1	-2%	.	.	.	5%	.
Cc1cc(N2CCN(Cc3cn(C)nc3-c3cccc(Cl)c3)CC2)cc(C)n1	6%	12	5%	1%	-13%	-1
O=c1[nH]c(=S)[nH]c(O)c1N=Nc1cc2c(cc1[N+](=O)[O-])OCO2	?	-11	-30%	-11%	?	-2
COc1ccccc1C(CNC(=O)C1COc2ccccc2O1)N1CCCC1 (configuration not stated)	-4%	.	.	.	7%	.
Nc1ncnc2c1ncn2C1O[C@H](CO)[C@@H](O)[C@@H]1O (some centres not stated)	0%	.	.	.	0%	.
CCC(=O)N1CCc2cc(S(=O)(=O)NC(C(=O)Nc3cc(OC)cc(OC)c3)C(C)C)ccc21 (configuration not stated)	4%	.	.	.	1%	.
CCOC(=O)c1ccccc1NC(=O)Cc1c(C(=O)O)c(C)cn1C	-7%	.	.	.	1%	.
C=C1SC(=Nc2c(C)cccc2Cl)N(C(=O)c2sc3ccccc3c2Cl)C12CCCCC2	-3%	-6	5%	-1%	-4%	-1
CCCCCCCCC/C(=N\O)c1ccccn1	0%	83*	2%	-3%	3%	24*
CC(NC(N)=O)C(=O)OCC(=O)c1ccc(-c2ccccc2)cc1 (configuration not stated)	3%	43*	-4%	5%	-5%	36*
Cc1nn(-c2ccccc2)c(C)c1NC(=O)COC(=O)/C=C/c1ccccc1	-6%	.	.	.	1%	.
O=C(Nc1ccc(CN2CCCCC2)cc1)c1sc2ccccc2c1Cl	-6%	37	7%	-5%	1%	23*
COCC(=O)n1nc(-c2ccc(C)cc2)nc1NCc1ccc(F)cc1	11%	86*	0%	1%	8%	12*
Oc1ccc(-c2cn3ccccc3n2)cc1	8%	25	22µM*	-9%	2%	23*
CCN(CC)c1ccc(S(=O)(=O)N2CCOCC2)cc1NC(=O)CNCc1ccccc1	1%	-6	-2%	?	-4%	0
CC(=O)c1ccc(NC(=O)Nc2sc3nc4n(c(=O)c3c2C)CCC(C)CC4)cc1 (configuration not stated)	0%	.	.	.	-1%	.
SMILES	Sm TGR inh	Shiga inhibitor	LmPK inh	Giardia FBPA inh	TbPYK inhibitor	Cycloheximide cs
Cn1c(=O)[nH]c(=O)c2c1nc1n(CCO)c(-c3ccccc3)cn21	-5%	.	.	.	-8%	.
O=C(Nc1nc(-c2ccc(F)cc2)cs1)c1cccc(N2C(=O)CCC2=O)c1	-3%	18	3%	-3%	-9%	16*
COc1ccccc1C(=O)N/C(=C/c1ccco1)C(=O)Nc1cccc(C(=O)O)c1	50µM*	9	8%	-13%	?	-3
CCC(=O)N1CCN(c2ccc(NC(=S)NC(=O)c3cccc([N+](=O)[O-])c3)cc2)CC1	10µM*	18	6%	-1%	-4%	-3
O=C(N/N=C/C1CC2CCC1C2)c1ccc2c(c1)OCO2 (configuration not stated)	3%	39*	-3%	-3%	-4%	41*
CC(C)Sc1cc(Cl)nc(NC(=O)Nc2ccccc2)n1	6%	50	-5%	5%	2%	29*
Cc1cc2nn(-c3ccccc3)nc2cc1NC(=O)c1cccc2c(Cl)cccc12	0%	.	.	.	4%	.
COc1ccc(NC(=O)c2cc(-c3ccccc3O)no2)cc1	-5%	.	.	.	-6%	.
O=C(COc1ccc2ccccc2c1)Nc1ccccc1C(=O)O	-14%	19	0%	-4%	2%	20*
Clc1ccc2nc(CN3CCCCC3)cn2c1	0%	-21	5%	-1%	3%	-4
Cc1cc(C(=O)Nc2cccc3ccccc23)oc1C	.	.	.	.	7%	.
Cc1cccc(NC(=S)NCc2ccc3c(c2)OCO3)c1	-12%	-15	3%	0%	-3%	-2
COc1ccc(S(=O)(=O)Nc2cccc(-c3ccc(N4CCCCCC4)nn3)c2)cc1	34%	.	.	.	-7%	.
Cc1cccc(OCc2nnc(SCC(=O)c3cccs3)n2C)c1C	-12%	39	4%	19%	5%	21*
CCN(CC)c1nn2c(=O)c(C(=O)NCc3ccc(F)cc3)cnc2s1	3%	.	.	.	-4%	.
Cc1ccc(S(=O)(=O)N2CCOCC2)cc1NC(=O)CNc1ccccc1N1CCCC1=O	-4%	.	.	.	-1%	.
COc1cc(NC(=O)c2cccc(Br)c2)nc(OC)n1	8%	71*	-8%	-5%	2%	40*
O=C(Nc1cccc(F)c1)Nc1ccc2c(c1)C(=O)OC2	-14%	34	2%	4%	-5%	8
CCCCOc1ccc(-c2[nH]ncc2C=O)cc1	13%	117*	1%	2%	6%	37*
COc1cccc(-c2cc(C(=O)N3CCN(c4ncccn4)CC3)c3ccccc3n2)c1	7%	59*	-1%	2%	8%	19*
COc1cccc(-n2ccnc2SCC(=O)N2CCc3ccccc32)c1	-28%	-4	4%	-1%	-1%	-1
O=C(NC1CCCCCCC1)c1ccc(Br)o1	0%	84*	-1%	-5%	-14%	25*
Cc1nn(C)c(C(=O)N2CCc3ccccc32)c1Br	11%	-11	-1%	-4%	8%	-3

Source: PubChem BioAssay
